Measured values reported in the OligoGym collection.

Target: KLHL24
Assay: pooled miR-30 sensor sort-seq; sequence = guide strand
Settings: shRNA
Further: reference of the scale not given here.

Sequence	sensor-assay potency score (higher = more potent)
TTTTGTGACGCCATCTGCCTTT	-0.286
TATTTTTCTATCTCCTACCTAA	0.015
TATGAATAGTCACACAGCCATG	-1.71
TTCAACTGGATCGTAACAGTAT	-0.312
TATCTATGAATAGTCACACAGC	-1.1
AAACTTTTCGCTTAGTTGCTGG	-0.446
TTGCCTTGGTCAGTCCACCGGC	-0.546

Target: KLHL5
Assay: as above
Settings: shRNA

Sequence	sensor-assay potency score (higher = more potent)
TAAAATTACATCACACAACTGT	0.596
TAATGTCTGACTACTATTGGAA	-0.622
TTTCTCTACATAAATTTGCATA	-0.841
TATGCAAATCTGTACAACCTTG	-0.563
TGTGTGATCACAATCCACCAGC	-0.62
TTTGACATCAGGCACTTTGTGC	-0.672
TTATTGTTGCTTTAAGTCCTTA	-0.543
TTCATTAAAAACTTACAGCATG	-0.802
TTGACATCTGTGCACACAGTGT	-0.886
TAGCACTGCAACACCGAACTGT	0.529
TATCTTTCCACACAGTCTGAGA	-1.09
TAACATGGGTCGTCTCTCTGGT	0.867
